Source: the supplement of paper PMC10849652
About 8,800 targets were measured; listed, in parts, are those with a hit and a random draw of the rest. About 0.5% of all pairs of compound and target were hits. Values without a mark were called inactive.

What was measured:
Assay in all cases: log2 fold change, soluble protein after heating vs DMSO (PISA); higher = thermal stabilisation; K562 lysate, 10 uM; active = over 0.2 and 3.5 SD of the protein, either way, in both replicates (recomputed)
lapatinib = compound: CS(=O)(=O)CCNCc1ccc(-c2ccc3ncnc(Nc4ccc(OCc5cccc(F)c5)c(Cl)c4)c3c2)o1 [lapatinib]
In short: (§1)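 Dounce homogenisation of K562 pellets in PBS pH 7.4 with 1 mM MgCl2 produced a crude extract, used at 1 mg/mL protein. Exposure to 10 μM compound lasted 30 min, and aliquots were then heated for 3 min across 48°C-58°C, pooled and brought to 0.5% NP-40 at 4°C. The supernatant after 21,000xg for 90 min was quantified by TMTpro 16plex LC-MS/MS with channel sums equalised. Duplicate values are given as log-two fold change in thermal stability relative to solvent controls.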

pictilisib = compound: CS(=O)(=O)N1CCN(Cc2cc3nc(-c4cccc5[nH]ncc45)nc(N4CCOCC4)c3s2)CC1 [pictilisib]
In short: as §1

crizotinib = compound: C[C@@H](Oc1cc(-c2cnn(C3CCNCC3)c2)cnc1N)c1c(Cl)ccc(F)c1Cl [crizotinib]
In short: as §1

[1] = compound: C[C@H](C1=CC=C(C=C1)C(=O)NC2=C3C=CNC3=NC=C2)N
In short: as §1

duvelisib = compound: C[C@H](Nc1ncnc2nc[nH]c12)c1cc2cccc(Cl)c2c(=O)n1-c1ccccc1 [duvelisib]
In short: as §1

gandotinib = compound: Cc1cc(Nc2cc(CN3CCOCC3)c3nc(C)c(Cc4ccc(Cl)cc4F)n3n2)n[nH]1 [gandotinib]
In short: as §1

tozasertib = compound: Cc1cc(Nc2cc(N3CCN(C)CC3)nc(Sc3ccc(NC(=O)C4CC4)cc3)n2)n[nH]1 [tozasertib]
In short: as §1

doramapimod = compound: Cc1ccc(-n2nc(C(C)(C)C)cc2NC(=O)Nc2ccc(OCCN3CCOCC3)c3ccccc23)cc1 [doramapimod]
In short: as §1

bafetinib = compound: Cc1ccc(NC(=O)c2ccc(CN3CC[C@H](N(C)C)C3)c(C(F)(F)F)c2)cc1Nc1nccc(-c2cncnc2)n1 [bafetinib]
In short: as §1

[2] = compound: Cc1cccc(CC(=O)N2CCc3c2ccc(-c2cn(C)c4ncnc(N)c24)c3F)n1
In short: as §1

nilotinib = compound: Cc1cn(-c2cc(NC(=O)c3ccc(C)c(Nc4nccc(-c5cccnc5)n4)c3)cc(C(F)(F)F)c2)cn1 [nilotinib]
In short: as §1

[3] = compound: Cc1nc(Nc2n[nH]c3c2CN(C(=O)N[C@H](CN(C)C)c2ccccc2)C3(C)C)c2sccc2n1
In short: as §1

dasatinib = compound: Cc1nc(Nc2ncc(C(=O)Nc3c(C)cccc3Cl)s2)cc(N2CCN(CCO)CC2)n1 [dasatinib]
In short: as §1

[4] = compound: Cc1ncc(-c2ccnc(Nc3ccc(S(C)(=O)=O)cc3)n2)n1C(C)C
In short: as §1

[5] = compound: Cn1cc(-c2ccc3c(c2)CCN3C(=O)Cc2cccc(C(F)(F)F)c2)c2c(N)ncnc21
In short: as §1

quisinostat = compound: Cn1cc(CNCC2CCN(c3ncc(C(=O)NO)cn3)CC2)c2ccccc21 [quisinostat]
In short: as §1

tipifarnib = compound: Cn1cncc1[C@@](N)(c1ccc(Cl)cc1)c1ccc2c(c1)c(-c1cccc(Cl)c1)cc(=O)n2C [tipifarnib]
In short: as §1

[6] = compound: NC(=O)Nc1cc(-c2cccc(F)c2)sc1C(=O)N[C@H]1CCCNC1
In short: as §1

[7] = compound: NC(=O)c1cnc(N[C@@H]2CCCC[C@@H]2N)nc1Nc1cccc(-n2nccn2)c1
In short: as §1

[8] = compound: NC1(c2ccc(-c3nc4ccn5c(=O)[nH]nc5c4cc3-c3ccccc3)cc2)CCC1
In short: as §1

Sequence of UniProt P49840 (P49840 whole entry, looked up): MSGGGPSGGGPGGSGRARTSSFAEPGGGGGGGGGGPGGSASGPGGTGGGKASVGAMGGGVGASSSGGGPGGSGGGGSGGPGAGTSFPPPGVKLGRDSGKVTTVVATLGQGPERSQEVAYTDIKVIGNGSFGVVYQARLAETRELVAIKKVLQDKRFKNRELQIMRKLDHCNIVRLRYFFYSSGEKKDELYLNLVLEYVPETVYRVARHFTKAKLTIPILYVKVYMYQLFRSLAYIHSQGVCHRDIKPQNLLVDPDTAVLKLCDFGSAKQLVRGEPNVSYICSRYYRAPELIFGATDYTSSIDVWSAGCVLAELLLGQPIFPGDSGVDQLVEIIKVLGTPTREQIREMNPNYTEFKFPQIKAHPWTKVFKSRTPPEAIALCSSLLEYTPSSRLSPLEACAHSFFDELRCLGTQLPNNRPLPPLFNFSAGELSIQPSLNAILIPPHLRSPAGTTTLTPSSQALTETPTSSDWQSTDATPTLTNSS
Sequence of UniProt Q9H0C8 (Q9H0C8 whole entry, looked up): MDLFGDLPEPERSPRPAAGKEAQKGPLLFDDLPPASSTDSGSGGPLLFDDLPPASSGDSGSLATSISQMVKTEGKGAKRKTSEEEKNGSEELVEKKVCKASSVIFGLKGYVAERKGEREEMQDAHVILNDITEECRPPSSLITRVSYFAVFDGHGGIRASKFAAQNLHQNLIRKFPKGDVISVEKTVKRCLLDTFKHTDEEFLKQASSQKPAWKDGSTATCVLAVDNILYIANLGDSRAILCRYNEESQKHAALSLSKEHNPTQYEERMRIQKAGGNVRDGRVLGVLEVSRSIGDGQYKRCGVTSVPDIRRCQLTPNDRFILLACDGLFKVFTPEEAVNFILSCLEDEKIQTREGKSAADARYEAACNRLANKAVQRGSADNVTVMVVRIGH
Sequence of UniProt Q5T447 (Q5T447 whole entry, looked up): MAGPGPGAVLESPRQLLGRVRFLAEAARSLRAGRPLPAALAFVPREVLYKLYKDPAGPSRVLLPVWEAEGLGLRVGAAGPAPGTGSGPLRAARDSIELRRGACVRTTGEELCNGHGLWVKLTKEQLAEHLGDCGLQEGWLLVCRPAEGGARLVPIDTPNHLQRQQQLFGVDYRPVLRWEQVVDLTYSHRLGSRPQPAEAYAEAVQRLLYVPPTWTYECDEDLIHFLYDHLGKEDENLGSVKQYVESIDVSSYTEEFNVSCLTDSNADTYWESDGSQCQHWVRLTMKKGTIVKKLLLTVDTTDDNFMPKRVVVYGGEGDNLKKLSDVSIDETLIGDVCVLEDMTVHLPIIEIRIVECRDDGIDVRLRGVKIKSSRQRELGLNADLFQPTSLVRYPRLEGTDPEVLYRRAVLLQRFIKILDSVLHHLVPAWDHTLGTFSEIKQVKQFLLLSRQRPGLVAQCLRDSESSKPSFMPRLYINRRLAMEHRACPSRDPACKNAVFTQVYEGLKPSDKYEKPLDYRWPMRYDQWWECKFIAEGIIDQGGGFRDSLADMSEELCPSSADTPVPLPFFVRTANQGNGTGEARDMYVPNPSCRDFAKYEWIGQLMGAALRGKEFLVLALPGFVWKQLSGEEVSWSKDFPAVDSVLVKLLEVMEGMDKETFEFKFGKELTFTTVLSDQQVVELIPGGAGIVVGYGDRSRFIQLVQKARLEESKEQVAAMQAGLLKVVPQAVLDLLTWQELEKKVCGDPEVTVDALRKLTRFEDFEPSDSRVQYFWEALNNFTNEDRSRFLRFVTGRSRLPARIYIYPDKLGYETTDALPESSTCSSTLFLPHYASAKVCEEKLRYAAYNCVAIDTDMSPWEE
Sequence of UniProt P17096 (P17096 whole entry, looked up): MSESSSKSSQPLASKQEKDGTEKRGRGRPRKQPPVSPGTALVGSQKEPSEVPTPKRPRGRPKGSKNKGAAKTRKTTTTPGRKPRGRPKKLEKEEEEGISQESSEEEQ
Sequence of UniProt Q96EW2 (Q96EW2 whole entry, looked up): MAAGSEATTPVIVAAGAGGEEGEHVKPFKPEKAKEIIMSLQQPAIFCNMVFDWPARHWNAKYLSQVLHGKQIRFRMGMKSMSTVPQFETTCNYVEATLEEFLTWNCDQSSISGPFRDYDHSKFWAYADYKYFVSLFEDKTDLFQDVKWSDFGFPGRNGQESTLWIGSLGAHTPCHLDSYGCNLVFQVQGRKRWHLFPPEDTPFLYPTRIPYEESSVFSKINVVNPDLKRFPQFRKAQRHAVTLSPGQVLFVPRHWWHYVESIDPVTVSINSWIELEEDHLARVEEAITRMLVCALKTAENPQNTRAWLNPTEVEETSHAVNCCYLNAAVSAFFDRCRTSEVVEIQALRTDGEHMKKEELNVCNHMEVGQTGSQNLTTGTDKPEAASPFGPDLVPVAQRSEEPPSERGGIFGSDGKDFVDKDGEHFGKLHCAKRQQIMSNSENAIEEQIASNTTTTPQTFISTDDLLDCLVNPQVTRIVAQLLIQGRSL
Sequence of UniProt P52789 (P52789 whole entry, looked up): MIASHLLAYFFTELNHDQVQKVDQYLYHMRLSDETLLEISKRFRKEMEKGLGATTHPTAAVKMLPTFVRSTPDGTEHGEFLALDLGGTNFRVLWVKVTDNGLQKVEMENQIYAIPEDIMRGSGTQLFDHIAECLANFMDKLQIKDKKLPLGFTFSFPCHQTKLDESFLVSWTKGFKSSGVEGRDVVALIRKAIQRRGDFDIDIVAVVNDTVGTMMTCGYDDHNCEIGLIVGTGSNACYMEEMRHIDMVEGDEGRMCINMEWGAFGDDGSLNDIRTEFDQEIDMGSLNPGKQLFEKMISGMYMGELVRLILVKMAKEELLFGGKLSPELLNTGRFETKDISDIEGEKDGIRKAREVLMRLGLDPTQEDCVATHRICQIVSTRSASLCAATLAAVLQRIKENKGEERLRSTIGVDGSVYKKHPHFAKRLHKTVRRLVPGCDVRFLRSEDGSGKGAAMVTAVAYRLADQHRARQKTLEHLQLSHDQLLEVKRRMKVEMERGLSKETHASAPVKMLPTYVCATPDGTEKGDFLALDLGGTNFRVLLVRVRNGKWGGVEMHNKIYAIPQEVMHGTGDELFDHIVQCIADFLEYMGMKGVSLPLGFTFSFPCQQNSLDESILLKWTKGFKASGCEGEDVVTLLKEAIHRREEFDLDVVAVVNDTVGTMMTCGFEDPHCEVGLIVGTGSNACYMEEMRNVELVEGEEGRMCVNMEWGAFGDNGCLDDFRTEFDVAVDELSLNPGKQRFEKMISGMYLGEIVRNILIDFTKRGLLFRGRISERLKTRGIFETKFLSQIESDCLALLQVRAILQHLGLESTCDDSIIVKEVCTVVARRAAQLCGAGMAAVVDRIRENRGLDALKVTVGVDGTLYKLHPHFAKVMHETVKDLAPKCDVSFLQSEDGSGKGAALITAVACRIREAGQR
Sequence of UniProt Q8IYU2 (Q8IYU2 whole entry, looked up): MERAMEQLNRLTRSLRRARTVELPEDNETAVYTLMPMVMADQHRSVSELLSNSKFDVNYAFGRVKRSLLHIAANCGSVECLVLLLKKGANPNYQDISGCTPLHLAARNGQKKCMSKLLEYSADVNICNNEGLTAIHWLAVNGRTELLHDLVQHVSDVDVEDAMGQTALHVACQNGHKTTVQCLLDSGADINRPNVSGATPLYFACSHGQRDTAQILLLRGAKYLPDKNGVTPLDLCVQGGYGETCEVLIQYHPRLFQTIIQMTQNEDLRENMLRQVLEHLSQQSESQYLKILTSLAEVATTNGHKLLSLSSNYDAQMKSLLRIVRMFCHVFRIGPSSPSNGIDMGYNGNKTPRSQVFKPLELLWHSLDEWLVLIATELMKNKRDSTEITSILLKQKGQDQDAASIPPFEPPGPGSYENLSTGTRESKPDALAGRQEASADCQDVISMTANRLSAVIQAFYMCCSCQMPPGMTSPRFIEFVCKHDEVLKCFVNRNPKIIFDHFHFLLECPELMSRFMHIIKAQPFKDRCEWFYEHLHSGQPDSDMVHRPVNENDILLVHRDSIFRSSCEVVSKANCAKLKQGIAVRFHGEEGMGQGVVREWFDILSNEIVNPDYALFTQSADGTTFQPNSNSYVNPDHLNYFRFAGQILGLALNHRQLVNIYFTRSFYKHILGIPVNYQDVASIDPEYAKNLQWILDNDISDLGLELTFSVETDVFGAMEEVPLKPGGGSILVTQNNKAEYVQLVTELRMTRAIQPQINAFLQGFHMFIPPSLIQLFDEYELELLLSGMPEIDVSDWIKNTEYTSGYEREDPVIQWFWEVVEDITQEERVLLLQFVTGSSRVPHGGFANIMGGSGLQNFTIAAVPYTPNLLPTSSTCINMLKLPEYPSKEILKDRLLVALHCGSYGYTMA
Sequence of UniProt P40939 (P40939 whole entry, looked up): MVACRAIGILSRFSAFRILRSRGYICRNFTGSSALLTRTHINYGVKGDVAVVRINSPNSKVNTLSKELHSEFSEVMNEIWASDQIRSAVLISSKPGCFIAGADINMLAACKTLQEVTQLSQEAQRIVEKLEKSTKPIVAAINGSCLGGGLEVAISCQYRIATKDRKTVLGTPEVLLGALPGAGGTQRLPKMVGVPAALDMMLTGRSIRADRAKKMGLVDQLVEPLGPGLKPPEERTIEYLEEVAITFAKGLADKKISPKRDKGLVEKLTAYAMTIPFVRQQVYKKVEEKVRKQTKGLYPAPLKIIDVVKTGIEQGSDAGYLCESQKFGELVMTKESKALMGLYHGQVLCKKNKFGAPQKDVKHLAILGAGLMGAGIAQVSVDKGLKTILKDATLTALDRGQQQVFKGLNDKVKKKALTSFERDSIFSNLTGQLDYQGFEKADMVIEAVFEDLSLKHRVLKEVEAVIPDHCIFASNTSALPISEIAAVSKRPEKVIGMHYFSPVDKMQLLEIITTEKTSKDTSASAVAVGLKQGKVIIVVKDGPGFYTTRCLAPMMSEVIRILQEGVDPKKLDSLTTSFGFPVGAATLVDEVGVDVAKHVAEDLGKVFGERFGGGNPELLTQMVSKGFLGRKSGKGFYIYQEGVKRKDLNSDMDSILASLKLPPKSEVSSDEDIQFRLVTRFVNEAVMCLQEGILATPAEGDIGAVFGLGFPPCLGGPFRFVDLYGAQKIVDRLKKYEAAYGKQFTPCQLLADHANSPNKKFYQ

Target	log2 fold change (lapatinib)	log2 fold change (pictilisib)	log2 fold change (crizotinib)	log2 fold change [1]	log2 fold change (duvelisib)	log2 fold change (gandotinib)	log2 fold change (tozasertib)	log2 fold change (doramapimod)	log2 fold change (bafetinib)	log2 fold change [2]	log2 fold change (nilotinib)	log2 fold change [3]	log2 fold change (dasatinib)	log2 fold change [4]	log2 fold change [5]	log2 fold change (quisinostat)	log2 fold change (tipifarnib)	log2 fold change [6]	log2 fold change [7]	log2 fold change [8]
HSPBAP1 (UniProt Q96EW2)	-0.074	-0.014	-0.111	-0.076	0.022	0.15	-0.025	0.125	0.052	-0.141	0.1	0.039	0.011	0.14	0.213	-0.07	0.056	0.024	-0.056	0.032
HADH isoform 2 (UniProt Q16836)	-0.011	0.04	0.031	0.057	-0.044	-0.05	0.053	-0.055	0.045	-0.055	-0.028	0.049	0.288 (active)	0.031	0.008	0.124	0.032	-0.006	0.029	-0.031
HACE1 (UniProt Q8IYU2)	-0.05	0.005	0.026	-0.491 (active)	0.033	0.302	-0.036	0.015	-0.036	0.426	-0.027	0.043	-0.154	0.035	-0.084	0.061	-0.175	0.181	0.028	-0.02
IMMT (UniProt C9J406)	0.017	0.082	-0.116	-0.461 (active)	0.003	0.048	0.015	-0.034	0.03	0.168	-0.044	0.09	0.045	0.012	0.051	0.022	-0.03	0	0.023	-0.038
KDM6A (UniProt O15550)	0.033	0.046	0.003	-0.028	0.032	0.009	0.01	0.022	0.002	0.013	0.009	0.033	0.041	-0.009	0.015	-0.062	-0.031	0.002	-0.017	0.009
KHDRBS1 (UniProt Q07666)	-0.035	0.024	0.025	0.046	0.005	-0.08	0.008	-0.017	0.039	-0.031	-0.032	-0.012	-0.048	-0.011	-0.003	0.037	0.032	0.005	0.011	0.028
HMGB2 (UniProt P26583)	0.006	0.021	0.052	0.266 (active)	-0.01	-0.16	-0.022	-0.088	0.14	-0.244 (active)	0.045	-0.042	0.057	0.077	0.018	0.065	0.033	-0.014	-0.018	0
HEATR3 (UniProt Q7Z4Q2)	-0.003	0	-0.074	-0.006	-0.005	-0.078	-0.021	0.027	-0.064	0.031	0.023	-0.021	-0.042	-0.031	0.062	-0.078	0.019	0.033	-0.015	0.001
GSK3A (UniProt P49840)	-0.026	0.207	0.069	-0.002	0.016	0.641 (active)	-0.017	0.002	0.008	-0.02	0.026	0.425	0.021	0.562 (active)	0.048	-0.009	-0.008	-0.024	0.099	-0.006
HECTD3 (UniProt Q5T447)	-0.047	-0.098	-0.034	-0.001	-0.006	-0.013	0.018	0.056	-0.13	-0.004	-0.004	0.041	-0.016	-0.012	0.006	0.026	0.059	0.05	0.003	0.056
HADHA (UniProt P40939)	0.1	0.077	0.063	-0.01	0.037	0.129	-0.013	0.207	0.032	-0.053	0.051	-0.024	-0.036	0.002	0.03	-0.082	0.025	-0.077	-0.071	0.078
KDM1A (UniProt O60341)	-0.01	-0.029	-0.036	-0.055	-0.025	-0.056	-0.031	0.015	-0.016	0.025	-0.009	0.007	-0.023	0.005	0.012	-0.045	-0.052	0.029	0.007	-0.026
GLYR1 (UniProt Q49A26)	0.053	0.045	-0.058	0.019	-0.079	0.045	-0.044	0.11	-0.042	-0.04	0.082	0.02	-0.053	0.053	-0.048	-0.119	-0.12	-0.049	-0.012	0.023
HK2 (UniProt P52789)	-0.003	-0.017	-0.069	0.043	0.007	-0.056	0.007	0.05	-0.076	0.004	0.065	-0.003	-0.052	0	0.033	-0.079	-0.01	0.048	0.035	-0.031
HMGA1 (UniProt P17096)	-0.023	0.03	0.007	-0.27	0.058	0.069	-0.062	-0.02	0.043	0.036	0.035	0.039	-0.012	0.014	-0.08	-0.018	0.032	-0.004	-0.025	-0.059
ILKAP (UniProt Q9H0C8)	0.04	0.049	0.026	0.022	0.007	-0.052	0.031	0.029	0.001	-0.021	0.023	-0.01	0.025	-0.094	-0.009	0.011	-0.005	0.005	0.026	0.044
